The target of assay [1] is Glutathione peroxidase 1 (Homo sapiens) (UniProt P07203). The assay can be described thus: Primary qHTS Assay for Inhibitors of Recombinant Selenoprotein Glutathione Peroxidase 1 (GPX1) (AID 1845191). Further: nearly all actives have a fitted effect of over 65% in size. Further: potency means the concentration at half of the fitted maximal effect. In outline: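 GR-coupled assay: compounds preincubated 30 min at room temperature with GPX1, then reaction started with CHP; final 10 nM GPX1, 1 mM GSH, 0.5 mM CHP, 0.5 mM NADPH, 100 nM GR, 0.01% BSA, pH 7.5 Tris buffer. NADPH fluorescence (340/450 nm) read at 0 and 15 min.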
Sequence of Glutathione peroxidase 1 (Homo sapiens) (P07203 whole entry, looked up): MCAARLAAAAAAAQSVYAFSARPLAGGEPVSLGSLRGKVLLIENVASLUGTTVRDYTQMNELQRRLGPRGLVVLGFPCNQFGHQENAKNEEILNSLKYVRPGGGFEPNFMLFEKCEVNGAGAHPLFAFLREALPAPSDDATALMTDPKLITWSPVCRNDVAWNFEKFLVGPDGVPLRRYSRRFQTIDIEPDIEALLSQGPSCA
Background: qHTS replaces the single test concentration by a dilution series.

A short description of assay [2]: HepG2 viability counterscreen (readout 2: ATP content) against the NCATS DSHEA and TCM libraries (AID 1794840). The procedure, abridged: (§1)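 HepG2 cells, 1,000/well, attached ~4 h, then exposed ~24 h at 37C to substances. Protease activity read by fluorescence of 25 uM GF-AFC (Ex/Em 380/510 nm) after 30 min; ATP then by CellTiter-Glo luminescence.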
On the technique in general: The purpose of a counterscreen is to sort out artefacts and off-target activity.

Assay [3] in a line: HepG2 viability counterscreen (readout 1: protease activity) against the NCATS DSHEA and TCM libraries (AID 1794841).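 Further: cells exposed to compounds for about 24 h before the protease read.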 In outline: as §1
Assay [4] has as its target Cytochrome P450 3A4 (Homo sapiens) (UniProt P08684). The assay can be described thus: qHTS for inhibitors of CYP3A4 against the NCATS DSHEA and TCM libraries (AID 1919971).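 Further: inhibition lowers luminescence from luciferin made by CYP3A4.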 In outline: (§2)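 Luminescent P450-Glo format: compounds preincubated 15 min with enzyme and luciferin substrate, reaction run 30-45 min after NADPH regeneration solution. Intraplate controls: ketoconazole for CYP3A4 and CYP2C19, sulfaphenazole for CYP2C9.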

In assay [5] the target is Cytochrome P450 2D6 (Homo sapiens) (UniProt P10635). The assay can be described thus: qHTS for inhibitors of CYP2D6 against the NCATS DSHEA and TCM libraries (AID 1919972). In outline: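 Luminescent P450-Glo read-out of CYP2D6 turnover of a luciferin substrate after NADPH-driven reaction of 30-45 min at room temperature. Compounds were first preincubated 15 min with enzyme at titrated concentrations; quinidine was the intraplate control.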
Sequence of Cytochrome P450 2D6 (Homo sapiens) (P10635 whole entry, looked up): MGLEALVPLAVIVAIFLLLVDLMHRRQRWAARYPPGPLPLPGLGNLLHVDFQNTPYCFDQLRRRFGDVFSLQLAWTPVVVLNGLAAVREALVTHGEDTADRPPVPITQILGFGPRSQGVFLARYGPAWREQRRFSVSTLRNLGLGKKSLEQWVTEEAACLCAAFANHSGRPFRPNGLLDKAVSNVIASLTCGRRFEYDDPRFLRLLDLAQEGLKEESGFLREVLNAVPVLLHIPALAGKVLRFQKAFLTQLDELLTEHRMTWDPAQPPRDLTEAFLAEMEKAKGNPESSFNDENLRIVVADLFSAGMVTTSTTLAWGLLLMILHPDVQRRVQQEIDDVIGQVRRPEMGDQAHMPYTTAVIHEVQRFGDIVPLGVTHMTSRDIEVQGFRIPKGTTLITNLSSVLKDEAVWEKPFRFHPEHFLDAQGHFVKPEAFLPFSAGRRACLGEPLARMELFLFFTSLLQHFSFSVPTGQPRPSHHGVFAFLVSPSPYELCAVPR

Assay [6] has as its target Cytochrome P450 2C9 (Homo sapiens) (UniProt P11712). The assay can be described thus: qHTS for inhibitors of CYP2C9 against the NCATS DSHEA and TCM libraries (AID 1919973).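 Further: luminogenic pro-luciferin CYP2C9 substrate turned into luciferin with NADPH regeneration; series mostly up to about 34 µM.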 In outline:
as §2

Assay [7] addresses Cytochrome P450 2C19 (Homo sapiens) (UniProt P33261). The assay can be described thus: qHTS for inhibitors of CYP2C19 against the NCATS DSHEA and TCM libraries (AID 1919974).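 Further: luminescence from luciferin released by CYP2C19 oxidation of a pro-luciferin substrate.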 Further: potency means the concentration at half of the fitted maximal effect. In outline:
as §2

The nature of assay [8]: KB-3-1 P-gp reporter qHTS against the NCATS DSHEA and TCM libraries (AID 1919975). From the text: Assay Development and Screening Technology Laboratory (ADST)
National Center for Advancing Translational Sciences (NCATS), Rockville, MD
National Institute of Health (NIH), Bethesda, Maryland
Dietary Supplements and Natural Products have minor oversight of their safety and efficacy. We assembled a collection of Dietary Supplements and Natural Products (DSNP) as well as Traditional Chinese Medicinal (TCM) Plant extracts, which were screened against an in vitro panel of assays, including a liver cytochrome p450 enzyme panel, CAR/PXR signaling pathways, and P-gp transporter assays, to assess their activity. This pipeline facilitated the interrogation of Natural Product-Drug Interaction (NaPDI) through prominent metabolizing pathways. In addition, we compared the activity profiles of the DSNP/TCM substances with those of an approved drug collection. Many of the approved drugs have well-annotated mechanisms of action (MOA) while the MOAs for most of the DSNP and TCM samples remain unknown. Based on the premise that compounds with similar activity profiles tend to share similar targets or MOA, we clustered the library activity profiles to identify overlap with the NCATS Pharmaceutical Collection to predict the MOAs of the DSNP/TCM substances. Overall, we highlight four significant bioactivity profiles (measured by p-values) as examples of this prediction. To assess broad cytotoxicity, we employed screening against a HepG2 cell line. In addition, transporter-mediated drug interactions are utilized in the characterization of DDIs using a P-glycoprotein (P-gp) assays. To profile potential P-gp activity, a differential cell viability was measured against two cell lines: a parental KB-3-1 human cervical adenocarcinoma cell line and the drug-resistant subline KB-8-5-11 that overexpresses P-gp.
To this end, we profiled both collections for potential CAR and/or PXR activity, employing a previously published 1536-well qHTS assay.
[1] Lee TD, et al. A High-Throughput Screen of a Library of Therapeutics Identifies Cytotoxic Substrates of P-glycoprotein. Mol Pharmacol. Nov 2019;96(5):629-640. doi:10.1124/mol.119.115964
PROTOCOL TABLE (as described by Inglese J, Shamu CE and Guy RK. 2007)
SEQUENCE No. (e.g., 1, 2, 3, etc.); PARAMETER (e.g., Cells, Incubation, Reagent, etc.); VALUE; DESCRIPTION.
1; Cells; 5 uL; KB-3-1 cells, white solid-bottom tissue treated Greiner plate.
2; Incubation; 4 hrs; 37C, 95% humidity, 5% CO2.
3; Compounds and control; 23 nL; Kalypsis pin tool (Wako USA) equipped with a 1536-well pin head to transfer to the assay plates.
4; Incubation; 72 hrs; 37C, 95% humidity, 5% CO2.
5; Reagent; 2.5 uL; CellTiter-Glo.
6; Centrifuge; 1000 RPM; 15 seconds. […]
8; Read; Luminescence; ViewLux plate reader. […]
8. Luminescence intensity was detected using a PerkinElmer ViewLux microplate reader. […]

For assay [9], the target named is Nuclear receptor subfamily 1 group I member 3 (Homo sapiens) (UniProt Q14994). The assay can be described thus: Primary qHTS for agonist of constitutive androstane receptor (CAR) against the NCATS DSHEA and TCM libraries (AID 1794839).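 Further: HepG2 cells expressing human CAR with a CYP2B6 reporter plus PK11195 antagonist.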 In outline:
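HepG2-CYP2B6-hCAR cells, 2,500/well, attached 5 h, then dosed with 0.75 µM PK11195 (final) for 24 h at 37 °C. Luciferase luminescence read (ONE-Glo); CellTiter-Fluor viability (Ex/Em 405/540 nm) in same wells; CITCO positive control.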

Assay [10] concerns the target Phospholipid hydroperoxide glutathione peroxidase GPX4 (Homo sapiens) (UniProt P36969). The assay can be described thus: Primary qHTS Assay for Inhibitors of Recombinant Selenoprotein Glutathione Peroxidase 4 (GPX4) (AID 1845192). Further: nearly all actives have a fitted effect of over 65% in size. The procedure, abridged:
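GR-coupled assay: recombinant GPX4 preincubated 30 min with compound at room temperature; final 200 nM GPX4, 1 mM GSH, 0.5 mM cumene hydroperoxide, 0.5 mM NADPH, 100 nM GR, 0.01% BSA, pH 7.5 Tris. NADPH fluorescence (340/450 nm) read at 0 and 15 min.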

Each structure is given as a SMILES string. A number with no mark means an inactive call. Results filed as inconclusive are left out. A call without a number means that no potency is given here. Activity calls are given as the source filed them. The call rests on the fitted dose curve; in most records, active means well fitted curve in the direction sought with a large enough effect; inconclusive means small, poorly fitted or top-dose-only effect, or another doubt; inactive means no such curve, though single readings can be large; an effect the other way counts as inactive or inconclusive.

Sequence of Phospholipid hydroperoxide glutathione peroxidase GPX4 (Homo sapiens) (P36969 whole entry, looked up): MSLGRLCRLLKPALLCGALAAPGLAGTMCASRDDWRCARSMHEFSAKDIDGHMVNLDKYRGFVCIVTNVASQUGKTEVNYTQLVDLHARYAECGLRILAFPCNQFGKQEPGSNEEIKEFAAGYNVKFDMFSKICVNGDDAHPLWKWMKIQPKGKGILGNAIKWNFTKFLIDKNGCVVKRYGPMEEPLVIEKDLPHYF
Sequence of Nuclear receptor subfamily 1 group I member 3 (Homo sapiens) (Q14994 whole entry, looked up): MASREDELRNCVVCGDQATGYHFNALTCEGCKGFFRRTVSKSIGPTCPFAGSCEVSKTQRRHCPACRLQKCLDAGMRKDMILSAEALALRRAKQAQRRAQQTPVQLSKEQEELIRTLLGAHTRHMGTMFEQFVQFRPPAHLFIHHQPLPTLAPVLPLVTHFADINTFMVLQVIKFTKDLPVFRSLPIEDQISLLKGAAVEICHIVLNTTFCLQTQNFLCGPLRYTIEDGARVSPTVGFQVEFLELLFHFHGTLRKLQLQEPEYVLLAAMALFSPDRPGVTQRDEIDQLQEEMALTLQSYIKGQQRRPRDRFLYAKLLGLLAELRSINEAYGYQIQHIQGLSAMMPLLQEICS
Sequence of Cytochrome P450 3A4 (Homo sapiens) (P08684 whole entry, looked up): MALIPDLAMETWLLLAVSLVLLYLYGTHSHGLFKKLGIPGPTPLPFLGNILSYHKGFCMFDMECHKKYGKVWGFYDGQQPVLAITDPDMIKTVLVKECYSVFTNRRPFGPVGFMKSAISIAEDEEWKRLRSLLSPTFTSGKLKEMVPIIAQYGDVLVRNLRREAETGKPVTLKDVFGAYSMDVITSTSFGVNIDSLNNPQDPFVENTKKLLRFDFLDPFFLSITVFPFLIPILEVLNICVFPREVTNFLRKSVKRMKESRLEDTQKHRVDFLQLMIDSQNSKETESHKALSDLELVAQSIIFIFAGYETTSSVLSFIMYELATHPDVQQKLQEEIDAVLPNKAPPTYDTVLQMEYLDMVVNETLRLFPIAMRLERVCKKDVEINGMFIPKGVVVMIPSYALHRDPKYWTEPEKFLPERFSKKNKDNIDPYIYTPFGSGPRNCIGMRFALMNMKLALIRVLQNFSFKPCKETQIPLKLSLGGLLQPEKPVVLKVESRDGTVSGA
Sequence of Cytochrome P450 2C9 (Homo sapiens) (P11712 whole entry, looked up): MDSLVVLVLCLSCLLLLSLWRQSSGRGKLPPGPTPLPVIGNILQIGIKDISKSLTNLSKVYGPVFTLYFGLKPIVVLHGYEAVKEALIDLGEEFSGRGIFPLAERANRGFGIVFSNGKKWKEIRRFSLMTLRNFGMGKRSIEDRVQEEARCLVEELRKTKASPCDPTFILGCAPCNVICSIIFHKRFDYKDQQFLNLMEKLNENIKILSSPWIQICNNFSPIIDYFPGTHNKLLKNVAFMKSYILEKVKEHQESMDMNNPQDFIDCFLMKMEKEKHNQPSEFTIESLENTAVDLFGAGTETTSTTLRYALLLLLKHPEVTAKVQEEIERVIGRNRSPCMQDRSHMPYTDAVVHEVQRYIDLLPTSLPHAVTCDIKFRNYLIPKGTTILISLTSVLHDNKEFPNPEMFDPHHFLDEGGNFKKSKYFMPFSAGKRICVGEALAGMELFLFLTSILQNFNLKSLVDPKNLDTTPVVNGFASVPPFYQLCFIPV
Sequence of Cytochrome P450 2C19 (Homo sapiens) (P33261 whole entry, looked up): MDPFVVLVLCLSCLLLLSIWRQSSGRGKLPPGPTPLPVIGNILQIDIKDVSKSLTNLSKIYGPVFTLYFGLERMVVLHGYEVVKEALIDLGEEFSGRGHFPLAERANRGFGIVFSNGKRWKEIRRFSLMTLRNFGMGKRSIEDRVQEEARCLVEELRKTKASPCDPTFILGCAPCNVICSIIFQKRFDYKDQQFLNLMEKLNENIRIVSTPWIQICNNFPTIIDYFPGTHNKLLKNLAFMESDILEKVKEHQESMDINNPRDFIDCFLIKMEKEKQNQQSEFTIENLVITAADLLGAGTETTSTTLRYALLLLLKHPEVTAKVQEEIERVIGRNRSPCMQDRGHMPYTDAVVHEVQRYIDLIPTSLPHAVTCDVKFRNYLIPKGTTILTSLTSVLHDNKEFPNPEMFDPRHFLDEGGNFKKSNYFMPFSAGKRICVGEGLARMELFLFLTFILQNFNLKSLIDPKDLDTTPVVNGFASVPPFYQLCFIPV

Consider `CN1C(=O)CC(c2ccccc2)C1=O` (stereo not drawn), for which, in assay [1], the Potency entry is “inactive”.

On to `C=CCN1C[C@H](C(=O)N(CCCN(C)C)C(=O)NCC)C[C@@H]2c3cccc4[nH]cc(c34)C[C@H]21`, for which the Potency entry in [1] is “inactive”.

For the compound `COCC(=O)Nc1c(I)c(C(=O)NCC(O)CO)c(I)c(C(=O)N(C)CC(O)CO)c1I` (stereo not drawn), the Potency entry in [1] was “inactive”. Turning to `O=C(/C=C/c1ccc(O)c(O)c1)O[C@@H]1C[C@@](OC(=O)/C=C/c2ccc(O)c(O)c2)(C(=O)O)C[C@@H](O)[C@@H]1O`, the call in [2], in assay [3], in assay [4], in assay [5], in assay [6] and in [8] was inactive. The Potency result in [7] is “inactive”. As to `Cc1cccc(C)c1NC(=O)CC12CCCN1CCC2`, the Potency entry in [1] is “inactive”.

For `CC(C)(C)NCC(O)COc1cccc2c1CCC(=O)N2` (stereo not drawn), the Potency result in [1] was “inactive”.

On to `CC[N+](CC)(CC(=O)Nc1c(C)cccc1C)Cc1ccccc1`, for which the Potency entry in assay [1] is “inactive”. On the same count and under the same terms, the entry for `CC(=O)[C@@]1(O)CC[C@H]2[C@@H]3C[C@H](C)C4=CC(=O)C=C[C@]4(C)[C@@]3(F)[C@@H](O)C[C@@]21C` is “inactive”; for `c1ccc2[nH]ccc2c1` it is “inactive”; for `O=C(O)c1ccc(OCCCOc2ccc(C(=O)O)cc2)cc1` it is “inactive”. Same read-out and setting: the entry for `O=C(OOC(=O)c1ccccc1)c1ccccc1` is “inactive”; for `CC(C)(C)C(=O)OCOC(=O)[C@@H]1N2C(=O)[C@@H](NC(=O)[C@H](N)c3ccccc3)[C@H]2SC1(C)C` it is “inactive”. For `O=C(O)C(S)C(S)C(=O)O` (stereo not drawn), in [1], the Potency is 7.18 µM (active). On the same count and under the same terms, then `CC(=O)N[C@@H](Cc1ccc(O)cc1)C(=O)O`, with “inactive”; and `CC(CN(C)C)C(C)(O)Cc1ccc(Cl)cc1` (stereo not drawn), with “inactive”.

Take `NC(=O)NC1NC(=O)NC1=O` (stereo not drawn): the outcome in [9], in assay [2], in assay [3], in assay [4], in assay [5] and in [6] was inactive. In addition, the compound was called inactive in assay [8]. For the same compound, the Potency entry in assay [1] and in assay [7] was “inactive” each time. On to `OC[C@@H](O)[C@@H](O)[C@H](O)[C@H](O)CO`, for which, in assay [1], the Potency entry was “inactive”. Same read-out and setting: then `CN[C@@H]1[C@@H](O)[C@@H](O[C@@H]2[C@H](O)[C@H](O[C@H]3OC(CN)=CC[C@H]3N)[C@@H](N)C[C@H]2N)OCC1(C)O` (stereo partly drawn), with “inactive”; and `O=C(O)CNC(=O)c1ccccc1I`, with “inactive”. With `CC(C)=CCC[C@@](C)(O)[C@H]1CC=C(C)CC1`, the call in assay [9], in assay [2], in [3], in assay [5] and in assay [8] was inactive. Further, the Potency in assay [7] was 5.01 µM (active). Take `Cn1cc(C(=O)[C@@H]2CCc3nc[nH]c3C2)c2ccccc21`: the Potency result in assay [1] was “inactive”. Still for that read-out and setting: the entry for `CCN[C@H]1CN(CCCOC)S(=O)(=O)c2sc(S(N)(=O)=O)cc21` is “inactive”. Turning to `O[C@@H]1CO[C@H]2[C@@H]1OC[C@@H]2O`, in assay [1], the Potency result was “inactive”. With `C[C@@H]1O[C@@H](OC[C@H]2O[C@@H](Oc3c(-c4ccc(O)c(O)c4)oc4cc(O)cc(O)c4c3=O)[C@H](O)[C@@H](O)[C@@H]2O)[C@H](O)[C@H](O)[C@H]1O`, the Potency result in assay [1] is “inactive”. Regarding `Cc1ccc(C(C)C)c(O)c1`, the result in assay [9], in assay [2], in assay [3], in assay [4], in assay [5] and in assay [6] was inactive. Moreover, in assay [8], the result was inactive. Further, the Potency result in assay [1] and in assay [10] was “inactive” each time. Turning to `CCOc1ccccc1O[C@H](c1ccccc1)[C@H]1CNCCO1`, in assay [1], the Potency entry was “inactive”. The same measure, in the same setting: the entry for `CCCC(O)C(CC)CO` (stereo not drawn) is “inactive”. Same read-out and setting: then `NC(N)=NS(=O)(=O)c1ccc(N)cc1`, with “inactive”; and `CCCCCCCCCCCCCCCCCCO`, with “inactive”; and `Cc1c(N(C)C)c(=O)n(-c2ccccc2)n1C`, with “inactive”. As for `CN/C(=C\[N+](=O)[O-])NCCSCc1csc(CN(C)C)n1`, in assay [1], the Potency result was “inactive”. On the same count and under the same terms, the entry for `O=C(NCC(O)CO)c1c(I)c(C(=O)NCC(O)CO)c(I)c(N(CCO)C(=O)CO)c1I` (stereo not drawn) is “inactive”; for `CCCCC1(COC(=O)CCC(=O)O)C(=O)N(c2ccccc2)N(c2ccccc2)C1=O` it is “inactive”; for `COC(=O)N/N=C/c1c[n+]([O-])c2ccccc2[n+]1[O-]` it is “inactive”.

`NS(=O)(=O)c1cc(-c2nn[nH]n2)c(NCc2cccs2)cc1Cl`: in assay [1], the Potency result is “inactive”. The same measure, in the same setting: then `Cc1c(NC(=O)c2cccnc2)c(=O)n(-c2ccccc2)n1C`, with “inactive”.

Consider `COc1ccc(C(=O)NCc2ccc(OCCN(C)C)cc2)cc1OC`, for which the Potency result in assay [1] and in assay [10] was “inactive” in each case. In the case of `O=C(O)CCCc1ccccc1`, the Potency entry in assay [1] and in assay [10] was “inactive” in each case. With `CCc1cccc(CC)c1NC(=O)CN(CC(=O)O)CC(=O)O`, the Potency result in assay [1] is “inactive”. Take `CC(=O)N(CC(O)CO)c1c(I)c(C(=O)NCC(O)CO)c(I)c(C(=O)NCC(O)CO)c1I` (stereo not drawn): the Potency entry in assay [1] and in [10] was “inactive” in each case. As for `COC(=O)c1cccnc1`, the Potency entry in assay [1] and in assay [10] was “inactive” each time.

Consider `CC(=O)Oc1cccc(O)c1`, for which the Potency entry in assay [1] and in [10] was “inactive” each time. In the case of `O=C(O)CCCCC1CCSS1` (stereo not drawn), the Potency in [1] is 11.4 µM (active). The Potency result in assay [10] was “inactive”. Taken in the same sequence, the figures for `Cc1cc(C)nc(NS(=O)(=O)c2ccc(N)cc2)n1` were “inactive” and “inactive”. Turning to `NS(=O)(=O)c1cc(C2(O)NC(=O)c3ccccc32)ccc1Cl` (stereo not drawn), in [1], the Potency entry is “inactive”. In the case of `CCCCCCCC(=O)OCC(O)CO` (stereo not drawn), the Potency result in [1] and in assay [10] was “inactive” each time.

As to `CCCCCCCCCCOc1cc2c(=O)c(C(=O)OCC)c[nH]c2cc1OCC`, the activity, negative = inhibition in [1] is -3.55% [at 4.49 µM]. Consider `CCOc1cc(NC(C)=O)ccc1C(=O)OC`, for which the Potency entry in assay [1] and in assay [10] was “inactive” in each case. On to `CC(=O)Oc1cccc(C)c1`, for which the Potency entry in assay [1] and in [10] was “inactive” each time.

As for `CCN(CC)C(=O)c1cccc(C)c1`, the Potency result in assay [1] and in assay [10] was “inactive” each time.

The values are drawn from PubChem BioAssay (NCATS).
